Laboratory results: PubChem BioAssay AID624464 (National Center for Advancing Translational Sciences (NCATS), 2012)
Hit rate of the full screen: of about 360,000 compounds, about 810 (0.23%) were called active. No stated cut-off is given here; in the data, active means potentiation above about 50%; inconclusive means mostly about 30% to 49%; inactive means weaker than that. Only a selection was taken, and actives are over-represented in it overall.

The compounds below were run against D(2) dopamine receptor (Homo sapiens) (UniProt P14416) (assay: Beta-Arrestin HTS for Positive Allosteric Modulators of the Human D2 Dopamine Receptor: Potentiators). Conditions: DiscoveRx D2 beta-arrestin cells, luminescence, 90 min; stronger effect = higher value; 100% = 57 uM dopamine signal.
Chain of D(2) dopamine receptor (Homo sapiens) (P14416 whole entry, looked up): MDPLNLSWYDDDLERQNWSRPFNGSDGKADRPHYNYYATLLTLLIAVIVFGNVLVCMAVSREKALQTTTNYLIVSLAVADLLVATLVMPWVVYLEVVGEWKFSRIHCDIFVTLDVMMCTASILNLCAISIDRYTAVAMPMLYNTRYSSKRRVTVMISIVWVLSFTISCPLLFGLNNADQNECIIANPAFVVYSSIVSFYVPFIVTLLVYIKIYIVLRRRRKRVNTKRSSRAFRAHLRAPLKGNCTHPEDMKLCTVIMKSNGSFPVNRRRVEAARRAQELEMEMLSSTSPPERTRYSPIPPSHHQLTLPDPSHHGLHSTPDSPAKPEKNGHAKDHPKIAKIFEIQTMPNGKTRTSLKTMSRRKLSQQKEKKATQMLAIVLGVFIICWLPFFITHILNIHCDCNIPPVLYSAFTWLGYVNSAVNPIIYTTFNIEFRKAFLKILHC
Text: There is great interest in identifying small molecule ligands for G-protein coupled receptors (GPCRs) as nearly 50% of all FDA-approved drugs target these important receptor proteins. […] Amongst the dopamine receptors (DARs), the D2 is arguably one of the most validated drug targets in neurology and psychiatry. For instance, all receptor-based antiparkinsonian drugs primarily work via stimulating the D2 DAR, whereas all FDA-approved antipsychotic agents are antagonists of this receptor. The D2 DAR is also therapeutically targeted in other disorders such as restless legs syndrome, tardive dyskinesia, Tourette's syndrome, and hyperprolactinemia.
To this end, a miniaturized qHTS screen was developed to be screened against the Molecular Libraries Small Molecule Repository (MLSMR). This assay seeks to identify potentiators against the D2 DAR.
NIH Molecular Libraries Probe Production Network [MLPCN]
NIH Chemical Genomics Center [NCGC]
PI Name: David Sibley, National Institutes of Neurological Disorders and Stroke
DiscoveRx D2 cells were thawed from frozen stock and seeded at 2,100 cells/ 3 uL/well media (DiscoveRx Plating Reagent 2) with MultiDrop Combi dispenser (Thermo Scientific, Logan, UT) onto white tissue culture treated 1536-well Aurora plates (Brooks Automation, Chelmsford, MA) and allowed to attach overnight at 37 deg C, 5% CO2. Next, 23 nL/well of compound solutions in DMSO were added with a pintool transfer (Kalypsis, San Diego, CA). As the positive control, 1 uL/well dopamine (EC100, 57 uM final concentration) diluted in buffer (HBSS + 10 mM HEPES + SMB + 0.1 %Tween-20) was dispensed to 1 column of each plate. EC20 (Dopamine at 50 nM final concentration) was dispensed to the rest of the plate except columns 1 &2 which were used as negative control (EC=0, buffer only), 1 uL/well as well. The cells were stimulated by compounds and dopamine for 90 minutes at 37 deg C, 5% CO2, after which 1.5 uL/well of DiscoveRx detection reagent was added with BioRAPTR FRD dispenser. The detection reagent was prepared by mixing of Galacton Star Substrate, Emerald II solution and PathHunter buffer (supplied by the assay kit) together at 1:5:19 proportion accordingly just prior to dispensing. The plates were incubated at ambient temperature for 1 hour and then the luminescent signal was read on ViewLux plate reader (PerkinElmer, Waltham, MA).

Row | SMILES | potentiation
1 | N#C/C(=C\c1ccccc1C(F)(F)F)C(=O)Nc1ccccc1F | 57.7% (active)
2 | COc1ccc(CN(C(=O)CSc2nnc(-c3ccc(OC)c(OC)c3)o2)c2ccc(F)cc2)cc1 | -14.5% (inactive)
3 | COc1cccc(NC(=O)C2(C)CCN2Cc2ccccc2Cl)c1 (stereo not given) | -7.17% (inactive)
4 | O=C(COc1ccc(/C=N/NC(=O)c2ccc(O)cc2)cc1)Nc1ccc([N+](=O)[O-])cc1 | -4.2% (inactive)
5 | O=C(Nc1cc(F)ccc1F)c1ccc2c(=O)n3c(nc2c1)CCC3 | -9.48% (inactive)
6 | O=C1NC(=O)C(c2ccc(Cl)cc2)N1 (stereo not given) | -7.09% (inactive)
7 | O=C(Nc1ccccc1F)c1ccccc1-c1ccc(C(F)(F)F)cc1 | -15.1% (inactive)
8 | CCCc1nnc(SCC(=O)N2C(C)CCCC2C)n1CC (stereo not given) | -7.75% (inactive)
9 | CC1C=CCC2C(=O)N(c3cccc(C(=O)N4CCCCCC4)c3)C(=O)C12 (stereo not given) | -12.1% (inactive)
10 | CC(=O)NC(C)(C)C1CC=C(C)/C(=N\O)C1 (stereo not given) | -2.42% (inactive)
11 | CC(C)Cc1ccc(S(=O)(=O)N2CCN(C(=O)c3ccco3)CC2)cc1 | -6.64% (inactive)
12 | COc1cc2c(cc1OC)CN(C(C)C(=O)Nc1cccc(S(=O)(=O)N3CCOCC3)c1)CC2 (stereo not given) | -31.3% (inactive)
13 | COc1ccc(-c2nnc(SC(=O)N3c4ccccc4Sc4ccccc43)o2)cc1 | 72.5% (active)
14 | O=S(=O)(Cc1cc(Cl)nc(-c2cccnc2)n1)c1ccccc1 | 11.9% (inactive)
15 | CCCN(CCc1ccccc1)C1CCc2c(O)cccc2C1 (stereo not given) | 99% (active)
16 | CCOC(=O)c1ccc(N2C(=O)CC(N(C)Cc3ccccc3)C2=O)cc1 (stereo not given) | -5.22% (inactive)
17 | O=C(Cc1c[nH]c2ccccc12)N/N=C/c1cccc(F)c1 | -9.63% (inactive)
18 | CC(C)c1ccc(NC(=O)COC(=O)c2ccc(CN3CCCC3=O)cc2)cc1 | 0.762% (inactive)
19 | CC(C)(C)C1CCc2c(sc3nc(SCC(N)=O)nc(N)c23)C1 (stereo not given) | 58.8% (active)
20 | Cc1c(C=O)c2ccccn2c1C(=O)c1ccncc1 | 13.6% (inactive)
21 | N#C/C(=C\C1=C(N2CCOCC2)C(=C\c2ccccc2)/CC1)C(=O)Nc1ccccc1F | -1.9% (inactive)
22 | CC1(C)NC(=O)N(CC(=O)Nc2cc(C(F)(F)F)cc(C(F)(F)F)c2)C1=O | 1.66% (inactive)
23 | O=C1C=C(c2cccc(Br)c2)C[C@@H](c2ccc(F)cc2)C1 | -7.26% (inactive)

Row | SMILES | potentiation
24 | COc1ccc(C(=O)O/N=C(\N)Cc2ccc(Cl)cc2Cl)cc1OC | 94.6% (active)
25 | C=CCn1c2c(c3ccccc31)CCC2 | -5.75% (inactive)
26 | O=C(OCC(=O)N(CCc1ccccc1)Cc1ccccc1)c1ccccc1[N+](=O)[O-] | -22.2% (inactive)
27 | CC1(C)CCSC(/C=C/c2ccccc2)=N1 | -38.8% (inactive)
28 | COc1ccc(S(=O)(=O)NC2(C(F)(F)F)N=C3SCCN3C2=O)cc1 (stereo not given) | -9.42% (inactive)
29 | CC(C)CCNC(=O)c1cccnc1Sc1ccccc1 | -21.6% (inactive)
30 | O=C(Cc1ccc(S(=O)(=O)N2CCOCC2)s1)N1CCN(c2ccc(C(F)(F)F)cc2[N+](=O)[O-])CC1 | -0.0198% (inactive)
31 | O=C(O)c1ccc(NN=CC2=C(N3CCOCC3)/C(=C/c3ccccc3)CC2)cc1 | 77.1% (active)
32 | COc1ccc(O)c(C(=O)c2cnc3onc(C(C)C)c3c2)c1 | 54.9% (active)
33 | CNC(=O)/C(C#N)=C/c1c(F)cccc1Cl | 21.1% (inactive)
34 | CCCN(CC1CC1)C(=O)COC(=O)c1ccc(C)cc1O | -24.9% (inactive)
35 | COc1ccc(-c2nnc(SC(C)C(=O)NC3CC3)o2)cc1 (stereo not given) | 0.965% (inactive)
36 | CC(=O)Nc1ccc(S(=O)(=O)Oc2ccc(/C=N/N=C3/NC(=O)C(CC(=O)O)S3)cc2)cc1 (stereo not given) | 1.2% (inactive)
37 | Cc1ccc(S(=O)(=O)N2CCN(C(=O)c3cc(S(=O)(=O)N4CCOCC4)ccc3F)CC2)cc1 | 0.45% (inactive)
38 | COc1ccc(-c2onc3ccc(C(C)=O)cc23)cc1 | 28% (inactive)
39 | CC(C)(C)N1C(=O)c2c(C(=O)OCc3ccccc3)[nH]c(-c3ccccc3)c2C1=O | -2.35% (inactive)
40 | Cc1ccc(CN(N=Nc2nonc2N)c2nonc2N)c(C)c1 | 25.8% (inactive)
41 | CCCCC(=O)Nc1nnc(S(=O)(=O)N(C)Cc2ccco2)s1 | -7.89% (inactive)
42 | O=C(NCc1cc(F)cc(C(F)(F)F)c1)C1CCC(=O)N(C2CCCC2)C1 (stereo not given) | 2.66% (inactive)
43 | COc1ccccc1CNC(=O)c1cc(-c2cc(Cl)ccc2C)n[nH]1 | -2.11% (inactive)
44 | O=C(Nc1ccnn1C1CCN(C/C=C/c2ccc(F)cc2)CC1)C1CCCC1 | -11% (inactive)
45 | CCNC(=O)C1(C)CCN(C(=O)c2ccccc2)C1 (stereo not given) | -7.31% (inactive)
46 | CC(Oc1cccc(Cl)c1)C(=O)NC1CC(C)(C)NC(C)(C)C1 (stereo not given) | -22.7% (inactive)

Row | SMILES | potentiation
47 | Cc1ccc(S(=O)(=O)n2cccc2CO)cc1 | -0.194% (inactive)
48 | CC(C)(C)S(=O)(=O)c1ccccc1-c1noc(-c2ccccc2)c1C(N)=O | -4.58% (inactive)
49 | COc1ccc(CCn2ccc(O)c(Cc3ccc(Cl)cc3Cl)c2=O)cc1OC | -38.7% (inactive)
50 | CSc1ncnc2c1ncn2CCCNCc1cccs1 | 0.128% (inactive)
51 | O=C(CCc1ccccc1)Nc1ccc(NC(=O)C2CCCCC2)nc1 | -8.09% (inactive)
52 | O=C(CCC(=O)N1CCN(S(=O)(=O)c2ccc(Cl)cc2)CC1)NCc1cccc(C(F)(F)F)c1 | -1.2% (inactive)
53 | CCOC(=O)CSc1nnc(NC(=O)C2CC(=O)N(c3ccc(F)cc3)C2)s1 (stereo not given) | -2.95% (inactive)
54 | COC(=O)CNC(=O)c1ccccc1[N+](=O)[O-] | -2.49% (inactive)
55 | O=C(Nc1ccc2cn[nH]c2c1)c1ccc(S(=O)(=O)N2CCOCC2)cc1 | -3.76% (inactive)
56 | CCCCN1C(=S)NC[C@@H]1C(C)CC (stereo not given in full) | -1.6% (inactive)
57 | CCOC(=O)CN(C(=O)COc1nc(C)cc(C)c1C#N)c1ccc(Cl)cc1 | -3.59% (inactive)
58 | Cc1ccccc1NC(=O)c1nn(-c2ccc(F)c(F)c2)ccc1=O | -20.8% (inactive)
59 | COC(=O)CSc1ccc2nnc(CCNS(=O)(=O)c3ccc(C)cc3)n2n1 | 71.3% (active)
60 | Cc1ccc2cccc(OCCCOc3ccccc3CO)c2n1 | -2.17% (inactive)
61 | COc1ccc(-c2csc(C(O)c3cccc(Cl)c3)n2)cn1 (stereo not given) | -10.4% (inactive)
62 | CC(=O)NC1=NC(=O)CS1 | -7.96% (inactive)
63 | COc1ccc(N(CC(=O)NC2CCCCC2)C(=O)CNC(=O)c2ccco2)c(OC)c1 | -8.59% (inactive)
64 | CC(=O)N1CCN(c2ccccc2NC(=S)NC(=O)c2cc3ccccc3o2)CC1 | 1.52% (inactive)
65 | CC(=O)CC[C@@H](C)O[C@@H]1OC(C)[C@H](O)CC1O (stereo not given in full) | -9.1% (inactive)
66 | S=C(Nc1cccc(Cl)c1)Nc1ccc2cn[nH]c2c1 | 60.4% (active)
67 | COC(=O)c1cc(S(=O)(=O)N2CCC(C(N)=O)CC2)oc1C | -5.83% (inactive)
68 | CC(=O)Nc1cc(-c2ccc(N3CCN(C)CC3)cc2)cn2c(-c3cccc(C(=O)N(C)C)c3)cnc12 | -8.12% (inactive)
69 | O=C(c1cccnc1)N(Cc1ccccc1)C(=O)c1cccnc1 | -3.67% (inactive)

Row | SMILES | potentiation
70 | Cc1cccc(CNC(=O)c2sc(=O)n(Cc3ccccc3C)c2C)c1 | -5.51% (inactive)
71 | CCOC(=O)c1cc2c(=O)[nH]c(C(Cl)(Cl)Cl)nc2o1 | 7.93% (inactive)
72 | COc1cccc(N(CC(=O)NCc2ccccc2)C(=O)CCC(=O)Nc2nccs2)c1 | -2.58% (inactive)
73 | CC(C)c1ccc(Nc2ncccc2C#N)cc1 | -6.55% (inactive)
74 | NC(N)=Nc1nc(-c2ccccc2)c2cc(Cl)ccc2n1 | -62.5% (inactive)
75 | NC(Cc1ccc(F)cc1)c1csc(Nc2nncc3ccccc23)n1 (stereo not given) | 0.276% (inactive)
76 | CCN(CC)S(=O)(=O)c1ccc(-c2cn3ccc(C)cc3n2)cc1 | 56% (active)
77 | CC(C)CCNC(=O)C1CCC(CNc2c(N3CCC(C)CC3)c(=O)c2=O)CC1 (stereo not given) | -6.3% (inactive)
78 | CC(=O)N1CCN(c2ccc(NCc3ccc(C(C)C)cc3)cc2)CC1 | 62.8% (active)
79 | CCOc1ccc(CCNC(=O)COC(=O)c2ccc(C)c(S(=O)(=O)N3CCOCC3)c2)cc1OCC | 1.76% (inactive)
80 | COCCCn1c(C(=O)NC2CCCCC2)cc2c(=O)n3cccc(C)c3nc21 | -4.49% (inactive)
81 | CC(C)(C)S(=O)N1Cc2cc(C(=O)NCCCN3CCOCC3)nc(-c3cccc(-c4cc5ccccc5o4)c3)c2[C@H]1CCO (stereo not given in full) | -2.56% (inactive)
82 | O=C(COC(=O)c1cc(-c2cccs2)nn1-c1ccccc1)Nc1cc([N+](=O)[O-])ccc1Cl | -0.407% (inactive)
83 | CSc1ncnc2c1ncn2CC(=O)C1CCC2C3CCC4=CC(=O)CCC4(C)C3CCC12C (stereo not given) | -2.03% (inactive)
84 | O=C(Nc1ccccc1F)c1ccc(Cn2cc(Br)cn2)cc1 | -6.63% (inactive)
85 | CC(C)(C)C(=O)OCc1nc(-c2ccc(O)c(O)c2)cs1 | 70.4% (active)
86 | O=C(CCSc1ccccc1)NCCSc1ccccn1 | -0.984% (inactive)
87 | COc1ccc(C(=O)n2nc(-c3ccc(Cl)cc3)nc2N)cc1OC | -7.87% (inactive)
88 | Cc1ccc(S(=O)(=O)N2CCC3(CC2)OCCO3)c(C)c1 | -6.31% (inactive)
89 | CCC(C)NC(=O)C1CCCN(C(=O)NC2CCCCC2)C1 (stereo not given) | 2.71% (inactive)
90 | COCCNC(=O)C1CCN(C(=O)C2CC(=O)N(c3ccc(C)cc3)C2)CC1 (stereo not given) | -6.43% (inactive)
